Results filed as inconclusive are left out. A number with no mark means an inactive call. Active and inactive are the calls of the source.
biological target: Androgen receptor (Homo sapiens) (UniProt P10275); experiment: qHTS assay to identify small molecule antagonists of the androgen receptor (AR) signaling pathway (AID 743035; active means well fitted inhibition curve with a large enough effect in the signal ratio in the repeat runs, not every such curve was filed as active; the % refers to the signal ratio; further: potency means the concentration at half of the fitted maximal effect); conditions: HEK293 AR-UAS-bla, R1881-stimulated, beta-lactamase FRET, 16 h; series mostly up to 58.5 µM; activity change, negative = inhibition: at the top concentration
Sequence (P10275 whole entry, looked up): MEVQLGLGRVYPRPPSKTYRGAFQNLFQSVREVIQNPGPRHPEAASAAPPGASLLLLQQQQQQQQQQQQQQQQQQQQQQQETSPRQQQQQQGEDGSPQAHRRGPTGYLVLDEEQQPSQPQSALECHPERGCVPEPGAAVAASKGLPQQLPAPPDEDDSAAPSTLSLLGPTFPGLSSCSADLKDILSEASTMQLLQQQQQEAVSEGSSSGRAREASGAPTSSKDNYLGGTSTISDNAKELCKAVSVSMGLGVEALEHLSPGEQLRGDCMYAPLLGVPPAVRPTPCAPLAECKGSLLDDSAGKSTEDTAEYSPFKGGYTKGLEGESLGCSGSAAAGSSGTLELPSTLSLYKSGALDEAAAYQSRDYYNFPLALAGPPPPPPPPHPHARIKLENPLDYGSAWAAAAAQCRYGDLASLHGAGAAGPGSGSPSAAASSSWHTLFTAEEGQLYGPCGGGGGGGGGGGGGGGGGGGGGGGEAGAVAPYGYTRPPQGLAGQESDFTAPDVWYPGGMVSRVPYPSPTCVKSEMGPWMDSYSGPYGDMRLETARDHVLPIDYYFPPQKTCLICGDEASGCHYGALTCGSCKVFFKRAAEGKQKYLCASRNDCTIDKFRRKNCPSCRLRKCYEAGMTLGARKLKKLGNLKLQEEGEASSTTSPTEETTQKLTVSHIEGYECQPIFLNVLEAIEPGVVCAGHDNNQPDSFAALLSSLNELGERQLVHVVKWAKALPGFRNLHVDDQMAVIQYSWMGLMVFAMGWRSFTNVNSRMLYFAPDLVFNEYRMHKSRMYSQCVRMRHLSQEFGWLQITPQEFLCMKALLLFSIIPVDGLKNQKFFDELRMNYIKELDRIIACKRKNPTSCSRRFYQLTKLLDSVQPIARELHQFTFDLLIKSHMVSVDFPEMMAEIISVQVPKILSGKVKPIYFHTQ
How it was run: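 Antagonist mode: AR-bla HEK293 cells co-treated with test compounds and agonist R1881 for 16 h at 37C, 5% CO2. Beta-lactamase activity read as FRET fluorescence after 2 h room-temperature substrate loading.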
On the % scale 0 is the no-effect control and ±100 the full control effect.

Compound | activity change, negative = inhibition | Potency
CC[C@H](N)c1ccccc1 | -3.84% | 
CCCOc1nn(C(=O)NS(=O)(=O)c2ccccc2C(=O)OC)c(=O)n1C | 4.61% | 
CCN[C@@H](C)Cc1ccccc1 | -3.99% [at 78.9 µM] | 
CCOC(=O)CC(SP(=S)(OC)OC)C(=O)OCC (stereo unspecified) | 13.7% | 
CCN(CC)C1CCCCC1 | 5.68% | 
O=S1(=O)OCCO1 | 3.92% [at 78.9 µM] | 
CCOP(=S)(OCC)SCCl | 6.57% | 
CCC1(c2ccccc2)C(=O)N(COC)C(=O)N(COC)C1=O | 4.1% | 
CCOC1Oc2ccc(OS(C)(=O)=O)cc2C1(C)C (stereo unspecified) |  | 43.3 µM (active)
Clc1ccc(C(Cl)(Cl)Cl)cn1 | -0.0458% | 

biological target: Androgen receptor (Homo sapiens) (UniProt P10275); experiment: qHTS assay to identify small molecule agonists of the androgen receptor (AR) signaling pathway (AID 743036; active means well fitted activation curve with a large enough effect in the signal ratio in the repeat runs, with a control signal flat, not every such curve was filed as active; the % refers to the signal ratio); conditions: HEK293 AR-UAS-bla GripTite, beta-lactamase FRET ratio, 16 h; series mostly up to 62.4 µM; activation: at the top concentration
How it was run: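 Screening used 2,000 AR-bla HEK293 cells per well, treated 16 h at 37C with test compounds in DMSO alongside positive and DMSO-only controls; beta-lactamase activity was then read by LiveBLAzer B/G FRET fluorescence after 2 h at room temperature.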

Compound | activation
CC[C@H](N)c1ccccc1 | -2.72%
CCNc1nc(Cl)nc(NC(C)(C)C)n1 | -16%
CCCOc1nn(C(=O)NS(=O)(=O)c2ccccc2C(=O)OC)c(=O)n1C | -4.27%
CCN[C@@H](C)Cc1ccccc1 | -5.87% [at 79.1 µM]
CCOC(=O)CC(SP(=S)(OC)OC)C(=O)OCC (stereo unspecified) | 7.77%
CCN(CC)C1CCCCC1 | 0.202%
O=S1(=O)OCCO1 | 0.84% [at 79.1 µM]
CCOP(=S)(OCC)SCCl | -9.67%
CCC1(c2ccccc2)C(=O)N(COC)C(=O)N(COC)C1=O | 3.24%
CCOC1Oc2ccc(OS(C)(=O)=O)cc2C1(C)C (stereo unspecified) | -0.92%
Clc1ccc(C(Cl)(Cl)Cl)cn1 | -2.53%

— PubChem BioAssay (Tox21)
